# Screening results from PubChem BioAssay.
# Hits are enriched below; roughly 1.4% of the tested compounds scored in any of these assays.
# EP2 modulator – EP2 receptor modulators, cAMP readout, primary screen, cell-based, HTRF cAMP, PGE2 stimulation; AID 940, 2007; 0.83% of 260,000 active; Prostaglandin E2 receptor EP2 subtype (Homo sapiens), P43116; induction, % at 25 µM; EP2-expressing cells, cAMP HTRF FRET, PGE2 co-stimulation;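 active = compounds whose cAMP rise, as percent of the full-agonist control response, exceeds 60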;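 note: rat C6 glioma line stably carrying human EP2 under a CMV promoter; the protocol text gives 20 µM as final concentration; 100% = response of wells given 1 µM PGE2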
# Furin inh – human furin inhibitors, primary screen, biochemical, fluorescence intensity; P09958; purified furin, fluorogenic substrate cleavage; inhibition, % at 20 µM or 30 µM; 0.061% of 220,000 active; AID 463115, 2010; in the data active = inhibition above about 25%
# Target sequence (P09958 108-714 limits assumed): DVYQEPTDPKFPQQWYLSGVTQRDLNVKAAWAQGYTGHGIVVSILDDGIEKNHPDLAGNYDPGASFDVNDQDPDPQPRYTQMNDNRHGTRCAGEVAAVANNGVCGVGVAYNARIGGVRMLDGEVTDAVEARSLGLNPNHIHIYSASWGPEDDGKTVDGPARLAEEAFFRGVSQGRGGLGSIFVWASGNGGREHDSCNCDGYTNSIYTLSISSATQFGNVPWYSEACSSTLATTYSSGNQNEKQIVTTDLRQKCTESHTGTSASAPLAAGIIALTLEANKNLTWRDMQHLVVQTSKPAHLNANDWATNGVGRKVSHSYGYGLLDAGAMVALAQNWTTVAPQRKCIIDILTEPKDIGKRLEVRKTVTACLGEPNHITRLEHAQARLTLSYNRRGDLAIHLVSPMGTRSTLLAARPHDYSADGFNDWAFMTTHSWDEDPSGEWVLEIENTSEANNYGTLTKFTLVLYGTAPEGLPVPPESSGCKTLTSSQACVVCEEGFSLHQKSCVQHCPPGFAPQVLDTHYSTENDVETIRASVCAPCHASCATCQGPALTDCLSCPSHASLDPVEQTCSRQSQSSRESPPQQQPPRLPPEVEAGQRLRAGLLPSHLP
# EP2 antag – human EP2 receptor antagonists, primary screen, TR-FRET cAMP, C6 glioma cells; AID 1422, 2008; 0.52% of 260,000 active; C6 glioma cells expressing human EP2; cells stimulated with saturating PGE2; inhibition, % at 25 µM;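 active = percent inhibition above 40 after rounding to a whole number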;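 note: rat C6 glioma host cells with rolipram phosphodiesterase inhibitor present; the protocol text gives 20 µM as final concentration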
# HSV replic up – enhancers of HSV replication in host cells, fold increase, host cell viability | 0.005% of 220,000 active | maximum fold increase | HSV replication augmentation in cells | AID 1956, 2009; in the data active = maximum fold increase above about 1.5; inconclusive = no clear call, values can overlap the other calls; tested in PC3 cells
# Pf gamet viab – late stage P. falciparum gametocyte viability inhibitors, primary screen, ATP luminescence, HTS; inhibition, % at 10.9 µM; 0.065% of 150,000 active; AID 743093, 2013; P. falciparum stage V gametocytes, 24 h;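 active = inhibition above the mean plus 3 SD of compounds within the control limits, set per campaign, cut at about 38% in these data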;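 note: 0% = DMSO wells and 100% = medium only without gametocytes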
# EP2 cAMP induct – cAMP induction in EP2, EP4, beta2-AR and parental cells, confirmation, counter-screen for EP2 modulator project, cell-based, five parallel assays, C6 glioma, HEK293; shares compounds with EP2 modulator; calls only at 20 µM (by protocol); cAMP HTRF induction; plus low (about EC15) PGE2 agonist; 47% of 1,300 active; AID 1080, 2008;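 active = cAMP induction above 50% in the main assay while under 30% in all four parallel counter assays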;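 note: rat C6 glioma cells stably expressing human EP2 receptor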
# * = called active by the depositor; i = inactive; ? = inconclusive; / = no result shown; + = active, no number; ! = not active in a repeat.
SMILES,EP2 modulator,Furin inh,EP2 antag,HSV replic up,Pf gamet viab,EP2 cAMP induct
COc1ccc(C(C)=O)cc1COc1ncnc2ccccc12,-19,-8,9,i,/,/
CCCSc1ncnc2c1oc1ccccc12,66*,-22,4,i,/,i
Cc1ccc2nc(Nc3ccc4[nH]c(=O)[nH]c4c3)c(-n3nc(C)cc3C)nc2c1,86*,-12,7,i,/,i
CN(C)c1ncc(S(=O)(=O)c2ccccc2)c(N)n1,28,-22,10,i,-6,/
CCOC(=O)c1c(NC(=O)CSc2nnc(C)c(=O)[nH]2)sc(C)c1-c1ccc(C)cc1,27,-27,7,i,-13,/
CC(C)Oc1ccccc1/C=N/n1nnnc1N,/,/,/,/,19,/
CCCN(CC1CCCO1)C(=O)COc1ncnc2ccccc12 (centres undefined),-15,/,11,/,/,/
COc1ccccc1OCCCOc1c(Cl)cc(C)cc1Cl,24,-20,0,i,-2,/
CC(C(=O)Nc1ccccc1-c1ccccc1)N1CCN(C(=O)c2ccccc2)CC1 (centres undefined),1,-14,9,i,2,/
CCOc1ccc(OCc2ccc(C(=O)Nc3cccnc3)o2)cc1,-35,-11,22,i,0,/
CCCOC(=O)c1ccc(NC(=O)c2cn(CC)c3nc(C)ccc3c2=O)cc1,67*,2,/,/,/,i
CCCn1c(SCC(=O)Nc2ccccc2C(=O)OC)nc2c1c(=O)n(C)c(=O)n2C,43,-14,3,i,17,/
O=C(CSCc1cccc(Cl)c1)Nc1ccccc1-c1ccccc1,67*,-7,9,i,4,+
CC(=O)OC[C@@]1(O)C[C@@]23CCC4c5ccoc5CC[C@]4(C)C2CC[C@@H]1C3 (some centres undefined),69*,/,9,/,/,i
C=CCc1cccc(/C=N/c2nc3ccccc3n2CC)c1O,84*,-23,2,i,/,i
N#Cc1c(Nc2ccccc2C(F)(F)F)s[nH]c1=O,-3,-14,16,i,6,/
O=C(Nc1cc(S(=O)(=O)Nc2ccc(Cl)cc2)ccc1N1CCCCC1)c1ccc(F)cc1Cl,76*,-28,8,i,0,+
O=c1cc(-c2ccc(Cl)cc2)nc(N2CCN(c3ccccc3)CC2)[nH]1,/,/,/,/,-8,/
O=C(COc1ccc(Cl)cc1Cl)Nc1ccc(S(=O)(=O)N2CCOCC2)cc1,-21,/,10,/,/,/
O=C(Nc1ccccc1N1CCCCC1)c1ccccc1F,61*,-20,7,i,11,+
Cc1ccc(C(=O)c2coc3ccc(OCC(=O)O)cc23)cc1,69*,-17,2,i,3,+
O=c1c2ccccc2c(-c2ccccc2)nn1-c1ccccc1,19,-25,2,i,14,/
Cc1cccc(C)c1NC(=O)CSc1nc(COc2ccccc2)nc2ccccc12,69*,1,37,i,/,i
Cc1cccc2cc(C(c3nnnn3Cc3ccccc3)N3CCN(C)CC3)c(=O)[nH]c12 (centres undefined),-11,-12,1,i,/,/
Cc1ccc(-c2csc(N=C(N)N)n2)cc1,-44,-28,8,i,1,/
SMILES,EP2 modulator,Furin inh,EP2 antag,HSV replic up,Pf gamet viab,EP2 cAMP induct
Cc1cc(C(=O)NCC(c2ccco2)N(C)C)no1 (centres undefined),71*,-9,1,i,3,i
COC(=O)c1ccc(C2C(C(=O)c3cc4ccccc4o3)=C(O)C(=O)N2CCCN(C)C)cc1 (centres undefined),21,7,21,i,1,/
O=S1(=O)CCN(Cc2cccc(Cl)c2)CC1,86*,-15,8,i,29,i
Cc1cccc(C)c1OC(=O)C(c1ccccc1)c1ccccc1,66*,-20,19,i,-6,i
CSc1nnc(-c2cc3c(s2)-c2ccccc2CC3)o1,76*,-167,10,i,18,+
CCOc1ccc(C2/C(=C(\O)c3ccc(OC)c(OC)c3)C(=O)C(=O)N2c2cc(C)on2)cc1OC (centres undefined),31,0,15,i,/,/
O=S(=O)(c1ccc(Br)cc1)N1CCn2c(nc3ccccc32)C1,8,-21,8,i,/,/
CCC1COC(c2cccn2Cc2ccc(Cl)cc2)=N1 (centres undefined),65*,-5,3,i,0,i
CCOC(=O)c1oc2ccccc2c1NC(=O)c1ccccc1OC,79*,-18,10,i,/,+
O=C(Nc1cccc(Cl)c1N1CCOCC1)c1ccc([N+](=O)[O-])o1,-2,-32,5,i,-5,/
CCC(=O)N(CCC(Cc1ccccc1)c1ccco1)Cc1ccco1 (centres undefined),77*,-4,9,i,6,i
OCCOCCN1CCN(C(c2ccccc2)c2ccc(Cl)cc2)CC1 (centres undefined),15,-20,20,i,/,/
CCCCc1nc(SCCOC)c2c(=O)n(C)c(=O)n(C)c2n1,59,-20,6,i,-23,i
Fc1ccccc1Nc1nc2c(s1)CCc1ccccc1-2,79*,-14,21,i,/,+
CC(/C=N/Nc1nc2ccccc2[nH]1)=C\c1ccccc1,6,-19,7,i,6,/
CCOC(=O)c1c(NC(=O)CN2C(=O)NC3(CCCCCC3)C2=O)sc(C)c1-c1ccc(C)cc1,68*,-14,13,/,24,+
Cc1ccc(Cl)cc1N1CCN(S(C)(=O)=O)CC1,4,-16,9,i,11,/
O=C1C2C3c4ccccc4C(c4ccccc43)C2c2nc3ccccc3n21 (centres undefined),74*,-13,13,i,/,+
CCS(=O)(=O)c1ccc(Sc2nncn2C)c([N+](=O)[O-])c1,12,-5,15,/,2,/
Cc1ccc(SCc2ccc(C(=O)Nc3cccc([N+](=O)[O-])c3)cc2)cc1,5,-9,8,i,/,/
CC(=O)NC(C)c1cc(Cl)c2ccccc2c1O (centres undefined),/,/,/,/,-2,/
CCC1Oc2ccccc2N(Cc2ccccc2C)C1=O (centres undefined),74*,-13,6,i,1,+
O=C(c1nccc2ccccc12)N1C2CCC1CC(c1ccc(F)cc1)C2 (centres undefined),-44,/,8,/,/,/
COc1ccc(OC)c2c1C(=O)c1ccccc1C2=O,19,-18,4,i,/,/
Cc1ccc2cc(C)c3nnc(SCC(=O)N4CCN(C(=O)c5ccco5)CC4)n3c2c1,11,-6,14,i,/,/
